# Values without a mark were called inactive. Records with an inconclusive call do not appear. Where a call stands in place of a potency, no number is given. Where a structure was tested more than once in an assay, its records may differ in their call. Activity calls are given as the source filed them. Calls come from the whole dose curve; as a rule, active = well fitted curve in the direction sought with a large enough effect; inconclusive = small, poorly fitted or top-dose-only effect, or another doubt; inactive = no such curve, though single readings can be large; an effect the other way counts as inactive or inconclusive.
# Target: Ubiquitin carboxyl-terminal hydrolase 1 (Homo sapiens) (UniProt O94782)
# Assay: Inhibitors of USP1/UAF1: Pilot qHTS (AID 504865); note: nearly all actives have a fitted effect of over 35% in size; note: potency is the fitted concentration of half-maximal effect;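 for activity change, negative = inhibition: rhodamine fluorescence freed from ubiquitin-rhodamine substrate followed over time; top concentration of the series differs between compounds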
# Conditions: purified USP1/UAF1, Ub-rhodamine cleavage fluorescence; series mostly up to 114 µM
# In short: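 Kinetic fluorescence assay: 1nM USP1/UAF1, 15 min compound preincubation, then 150nM Ub-Rho; 480/540 nm.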
# Chain of Ubiquitin carboxyl-terminal hydrolase 1 (Homo sapiens) (O94782 whole entry, looked up): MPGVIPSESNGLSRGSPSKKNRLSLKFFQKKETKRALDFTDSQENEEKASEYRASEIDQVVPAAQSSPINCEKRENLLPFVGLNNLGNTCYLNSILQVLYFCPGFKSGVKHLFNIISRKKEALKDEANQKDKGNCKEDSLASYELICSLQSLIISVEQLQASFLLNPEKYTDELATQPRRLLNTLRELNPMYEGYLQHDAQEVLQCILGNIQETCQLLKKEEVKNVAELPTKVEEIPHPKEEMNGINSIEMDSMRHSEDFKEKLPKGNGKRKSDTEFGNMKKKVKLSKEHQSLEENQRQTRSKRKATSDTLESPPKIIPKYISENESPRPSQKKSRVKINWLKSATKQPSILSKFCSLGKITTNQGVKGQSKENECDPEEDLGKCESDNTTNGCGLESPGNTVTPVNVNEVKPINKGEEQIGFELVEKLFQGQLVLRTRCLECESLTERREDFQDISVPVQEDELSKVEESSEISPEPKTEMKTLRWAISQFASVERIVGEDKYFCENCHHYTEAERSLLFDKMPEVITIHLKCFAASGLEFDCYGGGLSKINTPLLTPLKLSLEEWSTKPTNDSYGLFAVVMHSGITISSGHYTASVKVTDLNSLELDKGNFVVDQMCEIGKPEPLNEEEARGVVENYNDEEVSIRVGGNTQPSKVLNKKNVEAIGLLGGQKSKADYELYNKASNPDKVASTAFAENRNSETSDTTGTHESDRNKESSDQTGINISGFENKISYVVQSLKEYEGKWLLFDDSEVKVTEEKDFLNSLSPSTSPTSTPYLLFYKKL
SMILES,Potency,"activity change, negative = inhibition"
CCC1(c2ccc(N)cc2)CCC(=O)NC1=O (stereo not given),inactive,–
CC(NC(C)(C)C)C(=O)c1cccc(Cl)c1 (stereo not given),inactive,–
O=P1(N(CCCl)CCCl)NCCCO1 (stereo not given),inactive,–
O=c1[nH]oc2c1CCNC2,inactive,–
Cc1ncsc1CCCl,inactive,–
C[C@]12CCC(=O)C=C1CC[C@@H]1[C@@H]2CC[C@]2(C)C(=O)CC[C@@H]12,inactive,–
O=C(CCCN1CCC2(CC1)C(=O)NCN2c1ccccc1)c1ccc(F)cc1,inactive,–
COc1ccc2c(c1OC)C(=O)O[C@H]2[C@@H]1c2cc3c(cc2CCN1C)OCO3,inactive,–
NCCc1ccc(O)cc1,inactive,–
O=C(O)CCCc1ccc(N(CCCl)CCCl)cc1,inactive,–
C=C(C)[C@H]1CN[C@H](C(=O)O)[C@H]1CC(=O)O,inactive,–
CC(C)c1cccc(C(C)C)c1O,inactive,–
CN1C(=O)CCS(=O)(=O)C1c1ccc(Cl)cc1 (stereo not given),inactive,–
CC(C)(C)NCC(O)c1ccccc1Cl (stereo not given),inactive,–
CC(C)N(CCC(C(N)=O)(c1ccccc1)c1ccccn1)C(C)C (stereo not given),inactive,–
CCCCC/C=C\C/C=C\C/C=C\C/C=C\CCCC(=O)NCC(=O)O,18.9 µM (active),-11.7% [at 11.4 µM]

# Test system: not listed separately
# Assay: qHTS for Inhibitors of ATXN expression: Validation (AID 588378); note: nearly all actives have a fitted effect of over 75% in size
# Conditions: cell-based ATXN2 expression reporter assay, luminescence; series mostly up to 57.1 µM
# In short: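 Validation of ATXN2 expression inhibitors uses a cell-based luciferase fusion reporter in HEK293 cells, with 24 h compound exposure and paired viability (fluorescence) and reporter (luminescence) end-point reads.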
row,SMILES,outcome
1,CCC1(c2ccc(N)cc2)CCC(=O)NC1=O (stereo not given),inactive
2,CC(NC(C)(C)C)C(=O)c1cccc(Cl)c1 (stereo not given),inactive
3,O=P1(N(CCCl)CCCl)NCCCO1 (stereo not given),inactive
4,O=c1[nH]oc2c1CCNC2,inactive
5,Cc1ncsc1CCCl,inactive
6,O=C(CCCN1CCC2(CC1)C(=O)NCN2c1ccccc1)c1ccc(F)cc1,inactive
7,COc1ccc2c(c1OC)C(=O)O[C@H]2[C@@H]1c2cc3c(cc2CCN1C)OCO3,inactive
8,NCCc1ccc(O)cc1,inactive
9,O=C(O)CCCc1ccc(N(CCCl)CCCl)cc1,inactive
10,C=C(C)[C@H]1CN[C@H](C(=O)O)[C@H]1CC(=O)O,inactive
11,CC(C)c1cccc(C(C)C)c1O,inactive
12,CN1C(=O)CCS(=O)(=O)C1c1ccc(Cl)cc1 (stereo not given),inactive
13,CC(C)(C)NCC(O)c1ccccc1Cl (stereo not given),inactive
14,CC(C)N(CCC(C(N)=O)(c1ccccc1)c1ccccn1)C(C)C (stereo not given),inactive
15,CCCCC/C=C\C/C=C\C/C=C\C/C=C\CCCC(=O)NCC(=O)O,inactive

# Target: DNA dC->dU-editing enzyme APOBEC-3G (Homo sapiens) (UniProt Q9HC16)
# Assay: qHTS for inhibitors of Vif-A3G interactions: Validation (AID 588379)
# Conditions: Vif-A3G protein interaction assay; series mostly up to 46.1 µM
# In short: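 Yellow fluorescence (Ex 488, Em 500-530) of Vif-coexpressing HeLa A3G-eYFP cells, scanned by Acumen cytometer, reports blocked A3G degradation. Cells plated at 700/well overnight at 37 deg C before compound addition, then a further overnight compound incubation at 37 deg C.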
# Chain of DNA dC->dU-editing enzyme APOBEC-3G (Homo sapiens) (Q9HC16 whole entry, looked up): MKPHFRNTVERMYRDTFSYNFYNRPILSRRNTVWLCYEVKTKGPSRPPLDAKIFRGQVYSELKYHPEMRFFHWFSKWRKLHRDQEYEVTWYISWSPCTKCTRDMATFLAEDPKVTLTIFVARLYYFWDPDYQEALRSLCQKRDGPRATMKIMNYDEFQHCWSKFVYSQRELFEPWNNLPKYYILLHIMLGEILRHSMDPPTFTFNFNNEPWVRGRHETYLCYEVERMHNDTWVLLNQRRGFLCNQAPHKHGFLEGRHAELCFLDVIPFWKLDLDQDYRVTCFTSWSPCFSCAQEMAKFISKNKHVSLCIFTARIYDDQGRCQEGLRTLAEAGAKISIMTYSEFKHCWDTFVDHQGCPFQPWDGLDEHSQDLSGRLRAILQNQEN
row,SMILES,outcome
1,O=c1[nH]oc2c1CCNC2,inactive
2,Cc1ncsc1CCCl,inactive
3,O=C(CCCN1CCC2(CC1)C(=O)NCN2c1ccccc1)c1ccc(F)cc1,inactive

# From PubChem BioAssay (NCATS)
